Several values for one entry are separate records, joined by “and”; a condition that tells them apart may be missing. Identical values can stand only once. Records with an inconclusive call do not appear. Activity calls are given as the source filed them. Calls come from the whole dose curve; as a rule, active = well fitted curve in the direction sought with a large enough effect; inconclusive = small, poorly fitted or top-dose-only effect, or another doubt; inactive = no such curve, though single readings can be large; an effect the other way counts as inactive or inconclusive.
What was measured:
[1] = Viability qHTS for spleen associated tyrosine kinase inhibitor (SYKi) drug resistant MV4-11 cells (AID 1963824); note: nearly all actives have a fitted effect of over 35% in size
How it was run: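 SYK-inhibitor-resistant MV4-11 AML cells were seeded at 500 per well onto compound and cultured 72 hours (37 °C, 5% CO2). CellTiter-Glo was then added, and after 10 min at room temperature, luminescence gave viability.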

[2] = Quantitative highthroughput screen to assess conditional lethalithy of NOMO1 cells grown in RPMI1640 with untreated serum (RPMI+s) (AID 1963876); note: nearly all actives have a fitted effect of over 35% in size;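 for Viability: 100% = DMSO wells and 0% = empty wells without cells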
How it was run: (§1)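 Each medium arm—HPLM with 10% dialyzed FBS, or RPMI1640 with 5 mM glucose and 10% untreated or dialyzed FBS—was screened against an 11-point, 3-fold compound titration for 48 h at 37 °C, with CellTiter-Glo luminescence as endpoint.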

[3] = Quantitative highthroughput screen to assess conditional lethalithy of NOMO1 cells grown in RPMI1640 with dialyzed fetal bovine serum (RPMI+ds) (AID 1963877); note: nearly all actives have a fitted effect of over 30% in size;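 for Viability: series mostly up to about 46 µM; 100% = DMSO control wells and 0% = empty wells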
How it was run: as §1

[4] = Quantitative highthroughput screen to assess conditional lethalithy of NOMO1 cells grown in Human Plasma-Like Medium with dialyzed fetal bovine serum (HPLM+ds) (AID 1963878); note: nearly all actives have a fitted effect of over 35% in size;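 for Viability: 100% = DMSO wells and 0% = empty wells on each plate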
How it was run: as §1

[5] = Quantitative highthroughput screen to assess conditional lethalithy of P12 Ichikawa cells grown in Human Plasma-Like Medium with dialyzed fetal bovine serum (HPLM+ds) (AID 1963879); conditions: Potency: viability; note: nearly all actives have a fitted effect of over 35% in size; for Viability: series mostly up to about 46 µM
How it was run: as §1

[6] = Quantitative highthroughput screen to assess conditional lethalithy of P12 Ichikawa cells grown in RPMI1640 with dialyzed fetal bovine serum (RPMI+ds) (AID 1963880); conditions: Potency: P12-Ichikawa viability; note: nearly all actives have a fitted effect of over 35% in size;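 for Viability: 100% = DMSO wells and 0% = empty wells on each plate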
How it was run: as §1

[7] = Quantitative highthroughput screen to assess conditional lethalithy of P12 Ichikawa cells grown in RPMI1640 with untreated serum (RPMI+s) (AID 1963881); conditions: Potency: viability; note: nearly all actives have a fitted effect of over 35% in size;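 for Viability: series mostly up to about 46 µM; 100% = DMSO wells and 0% = empty wells without cells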
How it was run: as §1

[8] = Quantitative highthroughput screen to assess conditional lethalithy of SEM cells grown in Human Plasma-Like Medium with dialyzed fetal bovine serum (HPLM+ds) (AID 1963882); note: nearly all actives have a fitted effect of over 35% in size; for Viability: series mostly up to about 46 µM
How it was run: as §1

[9] = Quantitative highthroughput screen to assess conditional lethalithy of SEM cells grown in RPMI1640 with unreated serum (RPMI+s) (AID 1963883); note: nearly all actives have a fitted effect of over 35% in size;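 for Viability: 100% = DMSO wells and 0% = empty wells without cells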
How it was run: as §1

[10] = Quantitative highthroughput screen to assess conditional lethalithy of SEM cells grown in RPMI1640 with dialyzed fetal bovine serum (RPMI+ds) (AID 1963884); note: nearly all actives have a fitted effect of over 35% in size;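 for Viability: series mostly up to about 46 µM; 100% = DMSO control wells and 0% = empty wells without cells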
How it was run: as §1

[11] = Cellular viability qHTS for adrenocortical cancer (ACC) cell line SW-13 (AID 1963989); conditions: SW-13 ACC cells viability, CellTiter-Glo, 48 h; activity (max response): active compounds read low; note: nearly all actives have a fitted effect of over 65% in size;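 for activity (max response): cells grown in serum-free medium with ITS supplement; % is set by controls: 0 for no effect and ±100 for the full control effect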
How it was run: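 SW-13 cells in ITS-supplemented serum-free DMEM were plated overnight, then exposed for 48 h at 37C to compound titrations (up to 46 uM final). Viability was read by CellTiter-Glo luminescence; four-parameter logistic fits gave IC50 and efficacy.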

[12] = Cellular viability qHTS for adrenocortical cancer (ACC) cell line NCI-H295R (AID 1963990); note: nearly all actives have a fitted effect of over 60% in size;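 for activity change, negative = viability loss: 0% = DMSO only wells and -100% = full killing with cytotoxic reference compound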
How it was run: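 Luminescent ATP read-out (CellTiter-Glo, 20 min RT) after 48 h drug exposure of NCI-H295R cells; a titration up to 46 uM final. Data normalized to doxorubicin (100% inhibition) and DMSO (0%); 4-parameter fit gives IC50, max response.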
Potency is the fitted concentration of half-maximal effect.

Clc1ccc(Nc2nnc(Cc3ccncc3)c3ccccc23)cc1
inactive: Potency [2] | Potency [3] | Potency [4] | Potency [5] | Potency [6] | Potency [7]
active: Potency [1] 10.6 µM

C=C1CCC2[C@](C)(CO)CCC[C@@]2(C)[C@@H]1CCC1=CCOC1=O (stereo partly drawn)
active: Potency [1] 7.18 µM

Cc1c(NC(=O)c2ccc(C(C)(C)C)cc2)cccc1-c1cn(C)c(=O)c(Nc2ccc(C(=O)N3CCOCC3)cc2)n1
inactive: Potency [2] | Potency [3] | Potency [4] | Potency [5] | Potency [6] | Potency [7] | Potency [8] | Potency [9] | Potency [10] | activity (max response) [11] -3.65% | Potency [12]
active: Potency [1] 11.4 µM and 16.6 µM

COc1ccc(Cc2ccc(NC(N)=O)cc2)cc1-c1cccc(Cl)c1
inactive: Potency [2] | Potency [3] | Potency [4] | Potency [5] | Potency [6] | Potency [7] | Potency [8] | Potency [9]
active: Potency [1] 18.6 µM | Potency [12] 28.2 µM

Cc1ccc(-n2nc(C(C)(C)C)cc2NC(=O)Nc2cc(COc3cccnc3)[nH]n2)cc1
active: Potency [1] 0.146 µM

COc1cc2nc(N3CCCN(C)CC3)nc(NC3CCN(Cc4ccccc4)CC3)c2cc1OC
active: Potency [1] 2.35 µM | Potency [2] 8.33 µM | Potency [3] 5.26 µM | Potency [4] 5.26 µM | Potency [5] 11.8 µM | Potency [6] 11.8 µM | Potency [7] 13.2 µM | Potency [8] 5.26 µM | Potency [9] 11.8 µM | Potency [11] 5.62 µM | Potency [12] 8.91 µM

CC(C)(O)CCc1ccc(OCc2cc(-c3cccc(OC(F)F)c3)c3ncccc3c2)cc1
inactive: Potency [2] | Potency [3] | Potency [4] | Potency [5] | Potency [6] | Potency [7] | Potency [8] | Potency [9] | Potency [10]
active: Potency [1] 16.6 µM | Potency [12] 25.1 µM

CN(C)c1ccc(Nc2nc(N)n(C(=O)c3c(F)cccc3F)n2)cc1
active: Potency [1] 4.17 µM | Potency [3] 11.8 µM
inactive: Potency [2]

NC(=O)c1ccc(-c2nc(-c3ccc4c(c3)OCO4)c(-c3ccccn3)[nH]2)cc1
active: Potency [1] 11.6 µM
inactive: Potency [2] | Potency [3] | Potency [4] | Potency [5] | Potency [6] | Potency [7] | Potency [8] | Potency [9] | Potency [10] | activity (max response) [11] -5.02% | Potency [12]

O=P(O)(O)C(O)(Cn1ccnc1)P(=O)(O)O
inactive: viability, % of control [1] 89.7% [at 4.97 µM] | Potency [2] | Potency [3] | Potency [4] | Potency [5] | Potency [6] | Potency [7] | Potency [8] | Potency [9] | activity (max response) [11] -1.67% | activity change, negative = viability loss [12] -3.44% [at 3.81 µM]

C[C@@H]1C(=O)O[C@H]2CC34[C@H]5C[C@@H](C(C)(C)C)C36[C@H](OC(=O)[C@@H]6O)O[C@@]4(C(=O)O5)[C@]21O (stereo partly drawn)
inactive: Potency [1] | Potency [2] | Potency [3] | Potency [4] | Potency [5] | Potency [6] | Potency [7] | Potency [8] | Potency [9] | Potency [10] | activity (max response) [11] -23.3% | Potency [12]

COc1ccc2c(c1OC)C(=O)OC2[C@H]1c2c(cc3c(c2OC)OCO3)CCN1C (stereo partly drawn)
active: Potency [1] 23.5 µM | Potency [2] 0.296 µM | Potency [3] 0.332 µM | Potency [4] 0.148 µM | Potency [5] 0.469 µM | Potency [6] 0.59 µM | Potency [7] 0.418 µM | Potency [8] 0.235 µM | Potency [9] 0.118 µM | Potency [10] 0.187 µM | Potency [11] 22.4 µM | Potency [12] 25.1 µM

CN1C(=O)c2sccc2N(C)c2nc(Nc3ccc(S(N)(=O)=O)cc3)ncc21
active: Potency [1] 0.468 µM | Potency [2] 10.5 µM | Potency [3] 13.2 µM | Potency [4] 9.33 µM | Potency [5] 2.63 µM | Potency [6] 2.34 µM | Potency [7] 2.63 µM | Potency [8] 2.63 µM | Potency [9] 2.34 µM | Potency [10] 2.34 µM | Potency [11] 20 µM

CC1Cc2ccccc2N1NC(=O)c1ccc(Cl)c(S(N)(=O)=O)c1 (stereo not drawn)
inactive: Potency [1] | Potency [2] | Potency [3] | Potency [4] | Potency [5] | Potency [6] | Potency [7] | Potency [8] | Potency [9] | Potency [10] | activity (max response) [11] 9.73% and 7.78% | Potency [12]

Cc1ccc(C(=O)Nc2ccc(Oc3cc4cnn(C)c4cc3-c3cn[nH]c3)c(F)c2)c(=O)n1-c1ccc(F)cc1
inactive: activity (max response) [11] -20.9%
active: Potency [1] 0.0047 µM | Potency [2] 8.31 µM | Potency [3] 9.33 µM | Potency [4] 7.41 µM | Potency [6] 7.41 µM | Potency [8] 0.295 µM | Potency [9] 0.467 µM | Potency [10] 0.234 µM

COc1cc(C(C)C)c(Oc2cnc(NC(CO)CO)nc2N)cc1I
active: Potency [1] 14.8 µM
inactive: Potency [2] | Potency [3] | Potency [4] | Potency [5] | Potency [6] | Potency [7] | Potency [8] | Potency [12]

O=C(Nc1cc(Cl)cc2c1[nH]c1cnccc12)c1cccnc1
active: Potency [1] 3.55 µM
inactive: Potency [2] | Potency [3] | Potency [4] | Potency [6] | Potency [7] | Potency [8] | activity (max response) [11] 7.23% | Potency [12]

— PubChem BioAssay (NCATS)
